# Test results published in PubChem BioAssay AID720704 (The Scripps Research Institute Molecular Screening Center, 2013).
# Among all 370,000 compounds or so, about 660 (0.18%) were called active. Only a selection was taken, and actives are over-represented in it overall. Unmarked numbers belong to inactive results. Cut-off read from the data, not from the text of the source: active = inhibition above about 11%; inactive = the rest.
# Biological target: 1-phosphatidylinositol 4,5-bisphosphate phosphodiesterase beta-3 (Homo sapiens) (UniProt Q01970)
# Sequence (Q01970 whole entry, looked up): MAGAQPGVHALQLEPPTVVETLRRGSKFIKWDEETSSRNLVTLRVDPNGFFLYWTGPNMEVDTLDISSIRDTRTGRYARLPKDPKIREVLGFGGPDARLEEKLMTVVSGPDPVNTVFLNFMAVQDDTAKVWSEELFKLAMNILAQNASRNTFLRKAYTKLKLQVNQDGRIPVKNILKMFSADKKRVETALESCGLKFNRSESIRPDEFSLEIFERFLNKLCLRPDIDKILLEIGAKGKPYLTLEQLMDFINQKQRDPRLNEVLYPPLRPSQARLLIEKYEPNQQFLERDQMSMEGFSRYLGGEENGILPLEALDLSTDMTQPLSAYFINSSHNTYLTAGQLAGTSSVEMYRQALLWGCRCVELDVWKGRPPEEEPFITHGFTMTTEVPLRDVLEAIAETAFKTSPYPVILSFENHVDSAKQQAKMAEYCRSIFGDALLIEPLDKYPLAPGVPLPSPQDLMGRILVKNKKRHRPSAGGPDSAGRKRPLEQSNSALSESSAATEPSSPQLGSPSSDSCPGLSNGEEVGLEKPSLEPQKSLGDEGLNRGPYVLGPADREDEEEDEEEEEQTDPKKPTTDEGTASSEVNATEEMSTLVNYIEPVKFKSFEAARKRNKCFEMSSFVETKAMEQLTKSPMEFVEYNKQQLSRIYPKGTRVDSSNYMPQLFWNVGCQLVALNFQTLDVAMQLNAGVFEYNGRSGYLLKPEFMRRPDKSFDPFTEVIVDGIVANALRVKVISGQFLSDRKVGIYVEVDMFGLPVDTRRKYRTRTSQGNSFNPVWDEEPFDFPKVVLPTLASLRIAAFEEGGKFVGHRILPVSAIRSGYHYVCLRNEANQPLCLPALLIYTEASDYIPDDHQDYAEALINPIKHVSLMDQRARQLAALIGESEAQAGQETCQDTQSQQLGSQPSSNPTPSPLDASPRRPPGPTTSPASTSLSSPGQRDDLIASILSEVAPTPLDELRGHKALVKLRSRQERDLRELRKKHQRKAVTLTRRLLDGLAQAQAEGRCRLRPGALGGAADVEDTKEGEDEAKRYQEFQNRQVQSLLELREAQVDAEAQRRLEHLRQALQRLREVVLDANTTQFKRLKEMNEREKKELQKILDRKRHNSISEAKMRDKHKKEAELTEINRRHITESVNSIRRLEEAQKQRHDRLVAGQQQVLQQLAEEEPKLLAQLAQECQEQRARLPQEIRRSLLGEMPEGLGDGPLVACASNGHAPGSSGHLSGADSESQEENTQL
# Assay: human PLC-beta3 inhibitors, primary screen, biochemical, fluorescence (AID 720704);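 note: 0% = median of compound wells on plate and 100% = full blocker control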
# Details: Purified PLC-beta3, fluorogenic substrate, at 12.2 µM, hits give high values
row,Structure (SMILES),inhibition
1,CC1CCN(S(=O)(=O)c2ccc(S(=O)(=O)NCc3ccco3)cc2)CC1,10.8% (active)
2,O=[N+]([O-])c1cc([N+](=O)[O-])c2cccnc2c1O,-4.85%
3,COCCNc1ccc(-c2n[nH]c(=O)c3ccccc23)cc1[N+](=O)[O-],-3.71%
4,Cc1ccc(NC(=O)c2nc[nH]c2C(=O)N2CCCCC2)c(C(=O)c2ccccc2)c1,-2.21%
5,CCN1CCN(c2c(Cl)cccc2NC(=O)c2ccc(Br)o2)CC1,1.67%
6,O=S(=O)(O)c1cc2onnc2c2ccccc12,-11.7%
7,Cc1nc(Nc2ccccc2C)c2cnn(C)c2n1,13.1% (active)
8,CSCCC(NC(=O)c1cc([N+](=O)[O-])cc([N+](=O)[O-])c1)c1nc2ccccc2[nH]1 (stereo not given),-1.97%
9,Cc1ccc(-c2nc(CS(=O)(=O)CC(=O)NCc3ccc4c(c3)OCO4)c(C)o2)cc1,-6.63%
10,COC(=O)c1ccccc1-n1cc(COC(=O)NCCc2ccccc2)nn1,-1.19%
11,NNC(=O)C1CC(O)CN1S(=O)(=O)c1ccc(Cl)cc1 (stereo not given),-6.44%
12,C=C(Cl)COC(=O)C1C2C=CC(C2)C1C(=O)O (stereo not given),-0.54%
13,O=C(NC1CCCCN(Cc2ccc(Cl)cc2)C1=O)c1ccc(Br)cc1 (stereo not given),-4.01%
14,CC(C)c1nc2oc3c(N4CCN(C)CC4)ncnc3c2c2c1CCC2,-17.2%
15,CCOc1c(Br)cc(/C=C2\C(=O)N(CCC#N)N=C2C)cc1OC,13.5% (active)
16,CC1=C(C)C(=O)OC(C(C)C2CCC3C4CC=C5CC(OC6OC(COC7OC(CO)C(O)C(O)C7O)C(O)C(O)C6O)CC(O)C5(C)C4CCC23C)C1 (stereo not given),4.96%
17,CCN1CN(Cc2ccccc2)CNC1=S,6.18%
18,CC1CCN(S(=O)(=O)c2ccc(S(=O)(=O)NCc3cccnc3)cc2)CC1,-6.19%
19,CCOC(=O)C1C(c2ccc(OC)c(OC)c2)c2c([nH][nH]c2=O)CC1(C)O (stereo not given),-7.78%
20,CCOc1ccccc1NC(=O)c1cccnc1,12.6% (active)

row,Structure (SMILES),inhibition
1,CCC1CCCCN1C(=O)CSc1nc(C)cc(C)n1 (stereo not given),19.7% (active)
2,Cc1cc2c(cc1C)NC(c1ccccn1)C1=C(CC(C)(C)CC1=O)N2 (stereo not given),-15%
3,O=C(C1CCCO1)N1CCN(C(=S)NC2CC2)CC1 (stereo not given),-1.16%
4,CCO[C@@H]1OC(C(=O)NC2CC2)=C[C@H](C)[C@H]1CCCO,1.08%
5,NC(c1csc(NC(=O)Nc2ccccc2Oc2ccccc2)n1)c1ccccc1Cl (stereo not given),-2.19%
6,CC(=O)C1=C(O)C(=O)N(c2ccc(Br)cc2)C1c1ccc([N+](=O)[O-])cc1 (stereo not given),-6.85%
7,C=CC[C@@H](CC(=O)NCCO)C(=O)N[C@H](C)COC(=O)[C@@H](CC=C)CC(=O)OC(C)(C)C,12.3% (active)
8,CC(C)(C)OC(=O)Nc1ccc([C@@H](NC(=O)OC(C)(C)C)C(=O)OC(C)(C)C)cc1,6.19%
9,CCOc1ccc2nc(Cl)c(C3CC(c4ccccc4)=NN3C(=O)c3cccs3)cc2c1 (stereo not given),-0.32%
10,Nc1ccn(CC(=O)N2CCN(c3ccccn3)CC2)c(=O)n1,-1.87%
11,O=C(CSc1ncn[nH]1)Nc1nc2c(F)c(F)c(F)cc2s1,-3.83%
12,O=C(CN1CCN(C(=O)C2CCCO2)CC1)Nc1c(Cl)cccc1Cl (stereo not given),-2.62%
13,COC(=O)c1cc(NC(=O)c2nn(C)c(=O)c3ccccc23)cc(C(=O)OC)c1,0.09%
14,CCOC(=O)[C@H]1CCC[C@@H](NS(=O)(=O)c2ccc(NC(C)=O)cc2)C1,-1.08%
15,Cc1cc(NC(=O)[C@H](C)NC(=O)c2ccco2)ccc1Br,-1.12%
16,O=C(Nc1cccc2ccccc12)c1[nH]c(-c2ccccc2)c2c1C(=O)N(C1CC1)C2=O,-1.92%
17,C/C(CC(=O)Nc1cccc(C(F)(F)F)c1)=N\NC(=O)C(=O)NCC(C)C,2.01%
18,CC(=O)N1c2ccc(S(=O)(=O)N3CCCC(C(=O)NCc4ccc(Cl)cc4)C3)cc2CC1C (stereo not given),-2.78%
19,Cc1cc(C(=O)OC(C)C(=O)Nc2cccc(S(=O)(=O)N3CCOCC3)c2)c(C)o1 (stereo not given),2.02%
20,Cc1cccc(C(=O)Nc2ccccc2C(=O)NCc2cccnc2)c1,2.86%

row,Structure (SMILES),inhibition
1,COc1cc(OC)cc(C(=O)OCC(=O)Nc2sccc2C(N)=O)c1,-6.31%
2,COc1ccc(C(=O)NC2(C(F)(F)F)NC(=O)N(CCCc3ccccc3)C2=O)c(OC)c1OC (stereo not given),0.7%
3,CN1CCN(C(=O)Cn2c(C(F)(F)F)nc3ccccc32)CC1,5.24%
4,CN(C(=O)c1cccc(NC(=O)Cc2cccc([N+](=O)[O-])c2)c1)C1CCCCC1,11.2% (active)
5,NC(=O)c1nnsc1-c1ccc(-c2snnc2C(N)=O)cc1,-6.22%
6,O=C(Nc1ccccc1C(=O)NCC1CCCO1)c1ccccc1F (stereo not given),-7.42%
7,Cc1cc(C)c2nc(SCC(=O)N(C)C3CCS(=O)(=O)C3)cc(C)c2c1 (stereo not given),2.26%
8,Cc1nc2nc(COc3ccccc3)[nH]n2c(=O)c1C,2.74%
9,CC1=CC(=O)C=CC1(C)C(Cl)(Cl)Cl (stereo not given),0.48%
10,Oc1oc(-c2ccccc2Br)nc1/C=N/c1ccccn1,-19.8%
11,CCCC/S(C)=N/S(=O)(=O)c1ccc(C)cc1 (stereo not given),3.14%
12,Cc1ccc(C2CC(c3cccc(NS(C)(=O)=O)c3)=NN2S(C)(=O)=O)cc1 (stereo not given),0.24%
13,Cc1ccc(C(=O)OCC(=O)Nc2ccc(Cl)cn2)cc1S(=O)(=O)N1CCOCC1,-6.74%
14,CN1C(CC(=O)Nc2ccc(Br)cc2)c2ccccc2CC1(C)C (stereo not given),-1.47%
15,O=C(NCc1ccco1)c1nn2cccnc2c1Cl,-10.8%
16,Cc1cc(NC(=O)COC(=O)c2ccc(F)c(S(=O)(=O)N3CCOCC3)c2)no1,11.6% (active)
17,O=C(COc1ccc(S(=O)(=O)N2CCCC2)cc1[N+](=O)[O-])N1CCCCC1,6.09%
18,COCCCn1cc(CN2CC(N(C)C)CS2(=O)=O)nn1 (stereo not given),-1.16%
19,O=c1ccc2c(-c3ccccc3S(=O)(=O)O)c3ccc(O)c(O)c3oc-2c1O,11.7% (active)
20,CCCNC(=O)NC(=O)COC(=O)CC(NC(N)=O)c1ccc(Cl)cc1 (stereo not given),0.66%
